In the library only some 1.4% were active in any assay of this set; here they are far more common.
E coli Lon inh = inhibits E. coli Lon protease; P0A9M0; purified E. coli Lon protease, fluorescence polarization; inhibition, % at 7.94 µM; 360,000 tested, 0.42% active; in the data active means inhibition above about 13%, passing the limit was not always enough;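 further: 0% = enzyme with probe and DMSO and 100% = no enzyme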
EBV gp42 inh = blocks Epstein-Barr virus glycoprotein 42 binding; Fluorescence polarization binding assay, mP read-out; 220,000 tested, 0.42% active; Q1HVG2; inhibition, % (tested at 21.74 µM); in the data active means inhibition above about 50%
MEX-5 binding = C. elegans MEX-5 TCR-2 RNA binding activity | Q9XUB2 | AID 1832 | activity score (negative = inhibition of binding), % at 10 µM | 300,000 tested, 0.38% active | MEX-5/FITC-TCR2 RNA binding, fluorescence polarization; hits give low values;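 active means inhibition past about -25% in most replicates, and total fluorescence under double the plate's negative control median, limit read from the data; inconclusive means replicates evenly split on the limit, or fluorescence at least double controls; inactive means too little inhibition in most replicates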;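 further: 0% = DMSO and -100% = 5 µM competing unlabeled TCR2 RNA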
Target sequence (Q9XUB2 whole entry, looked up): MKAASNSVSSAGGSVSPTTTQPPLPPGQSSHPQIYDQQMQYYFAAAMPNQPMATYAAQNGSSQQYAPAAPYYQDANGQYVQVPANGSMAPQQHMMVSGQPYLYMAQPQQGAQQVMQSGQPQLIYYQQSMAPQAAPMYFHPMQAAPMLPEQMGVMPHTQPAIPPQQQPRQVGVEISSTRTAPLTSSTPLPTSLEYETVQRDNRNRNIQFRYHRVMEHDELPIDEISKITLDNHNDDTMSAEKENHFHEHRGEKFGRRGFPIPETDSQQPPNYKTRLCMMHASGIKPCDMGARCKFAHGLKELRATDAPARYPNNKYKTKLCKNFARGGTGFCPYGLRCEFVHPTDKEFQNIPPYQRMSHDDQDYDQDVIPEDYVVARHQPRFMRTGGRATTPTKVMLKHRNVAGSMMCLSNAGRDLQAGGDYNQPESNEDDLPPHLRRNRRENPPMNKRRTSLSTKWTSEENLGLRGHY
GLD-1 RNA inh = GLD-1-TGE RNA interaction inhibition (C. elegans). Q17339. inhibition, % at 5.96 µM. purified GLD-1 + fluorescein TGE RNA, fluorescence polarization. 320,000 tested, 0.44% active;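 active means percent inhibition above a per-plate cutoff, the plate mean of test compounds plus 3 SD, cut at about 30% in these data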;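 further: 0% = DMSO wells with GLD-1 and probe and 100% = wells lacking GLD-1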
MCL1-BIM inh = MCL1-BIM-BH3 interaction inhibition (human); Q07820; GST-MCL1 / FITC-Bim-BH3 fluorescence polarization; inhibition, % at 10.9 µM; 320,000 tested, 0.68% active;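 active means inhibition above the mean inhibition of all tested compounds plus 3 SD, set per campaign, cut at about 40% in these data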;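 further: 0% = DMSO wells and 100% = unlabeled Bim-BH3 peptide control; higher means more loss of mP so more displacement of Bim peptide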
Bcl-xL primary = blocks human Bcl-xL binding to Bim BH3 peptide | AID 2129 | 320,000 tested, 0.7% active | inhibition, % at 10.9 µM | GST-Bcl-xL / FITC-Bim BH3 peptide fluorescence polarization | Q07817;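 active means inhibition above the mean of all tested compounds plus 3 SD, cutoff set per campaign, cut at about 30% in these data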;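 further: 0% = DMSO wells and 100% = unlabeled Bim-BH3 peptide competitor; inhibitors lower millipolarization by displacing the labeled peptide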
BCLXL inh confirm = Bcl-xL (human) inhibition, MCL1 counter-screen confirmation. shares compounds with MCL1-BIM inh. GST-Bcl-xL / FITC-Bim BH3 peptide FP binding. inhibition, % at 10.9 µM. 1,700 tested, 54% active;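 active means inhibition above a cutoff equal to the mean inhibition of all tested compounds plus 3 SD, cut at about 30% in these data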;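 further: 0% = DMSO wells and 100% = unlabeled Bim BH3 control peptide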
MCL1 BIM confirm = confirmation of human MCL1 and BIM-BH3 interaction inhibitors. shares compounds with MCL1-BIM inh. GST-MCL1 / FITC-Bim-BH3 fluorescence polarization. inhibition, % at 10.9 µM. 1,700 tested, 61% active. AID 2168;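 active means inhibition above the average of all tested compounds plus 3 SD, cut at about 40% in these data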;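 further: 0% = DMSO wells and 100% = unlabeled Bim-BH3 control peptide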
GLD1 RNA confirm = GLD-1 TGE RNA interaction inhibition, confirmation; shares compounds with GLD-1 RNA inh; GLD-1/FL-TGE RNA fluorescence polarization, biochemical; inhibition, % at 5.96 µM; 550 tested, 10% active; AID 2459;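 active means average inhibition across triplicates above the hit cutoff set in the primary screen, cut at about 32% in these data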;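 further: 0% = GLD-1 with RNA probe and DMSO and 100% = wells lacking GLD-1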
eLon confirm = E. coli Lon inhibition confirmation. shares compounds with E coli Lon inh. purified E. coli Lon, fluorescence polarization. inhibition, % at 7.94 µM. 1,400 tested, 31% active; in the data active means inhibition above about 16%;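 further: 0% = enzyme with probe and DMSO and 100% = no enzyme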
An asterisk follows results filed as active; ? = inconclusive; · = no result given; + = active, no number.

SMILES	E coli Lon inh	EBV gp42 inh	MEX-5 binding	GLD-1 RNA inh	MCL1-BIM inh	Bcl-xL primary	BCLXL inh confirm	MCL1 BIM confirm	eLon confirm	others
O=c1[nH]c2c(s1)C=Nc1ccccc1N2	114*	119*	-72*	144*	+	178*	118*	152*	149*
NC(=O)c1cc2c3ccccc3ccn2c1-c1ccccc1	25*	5	-9	51*	59*	50*	23	27	18*
CC(C)C(C(=O)OCC(=O)c1ccccc1)N1C(=O)C2C3C=CC(C3)C2C1=O (centres undefined)	1	-3	1	3	6	2	·	·	·
Cc1ccc(C)c(NC(=O)C[n+]2ccccc2)c1	-3	·	1	1	2	5	·	·	·
CCOC(=O)C1CCN(C(=O)c2ccccc2Oc2ccccc2)CC1	-10	-9	0	6	7	2	·	·	·
COC(=O)[C@]1(C)N[C@H](CN(C)S(=O)(=O)c2ccc(OC(F)(F)F)cc2)[C@@H]2C(=O)N(Cc3ccccc3)C(=O)[C@@H]21	15	·	·	5	·	·	·	·	·
COc1ccc(NC(=O)c2cccc(-c3ccc(O)cc3)c2)cn1	74*	·	-19	135*	179*	144*	107*	133*	35*
CCCCn1nc(CC(=O)NCCN(CC)CC)c2ccccc2c1=O	2	-24	1	1	8	3	·	·	·
ClN=C1C=CC=CC1=NCl	-1	·	·	·	·	·	·	·	·
O=C(c1ccco1)[C@@H]1[C@@H]2C(=O)N(c3ccccc3)C(=O)[C@@H]2C2c3ccccc3C=CN21 (some centres undefined)	24*	·	-30*	69*	79*	79*	60*	77*	33*
CC(C)(C)c1cc[n+](-c2[nH]c(=O)sc2/C=N/NC(=O)c2ccccc2[O-])cc1	43*	·	-18	70*	126*	97*	84*	129*	36*
Cn1c(=O)cc2c3c(c(N4CCCCC4)ccc31)C(=O)c1ccccc1-2	+	74*	-40*	82*	152*	147*	112*	143*	73*	GLD1 RNA confirm=46*
Cn1nc(-c2ccccc2)cc1NS(=O)(=O)c1ccc(C#N)cc1	-6	-1	-1	61*	97*	100*	2	-1	·	GLD1 RNA confirm=0
CCCc1nn(C)c(C(=O)Nc2cccc(C)c2)c1Cl	24	-6	0	8	-3	-1	·	·	·
Cc1cccc(N2C(=O)c3cccc4c(N)ccc(c34)C2=O)c1	+	·	?	+	+	+	198*	+	+
COC(=O)c1cc2c(C)cc3ccc(C)cn3c-2c1C(=O)OC	40*	88*	-13	55*	99*	93*	75*	98*	78*	GLD1 RNA confirm=41*
Nc1ncc(-c2ccccc2)c(-c2ccc(O)cc2O)n1	22*	·	0	43*	51*	50*	14	16	7	GLD1 RNA confirm=11
O=C(O)C1CCCC2CN3CCc4c([nH]c5ccccc45)C3C(O)C21 (centres undefined)	20*	·	-10	35*	104*	86*	29	31	2
COC(=O)c1ccccc1NC(=O)CN1CCC(n2nnc3cc(C(F)(F)F)ccc32)CC1	-1	-6	2	6	3	1	·	·	·
CCCCn1c(N)c(Br)c(=O)[nH]c1=O	-3	-1	-3	-7	-2	3	·	·	·
Fc1ccc(CNCCC(Cc2ccccc2)c2ccco2)cc1 (centres undefined)	-4	-9	2	3	8	11	·	·	·
O=C(O)CCCNc1cc(N2CCN(C(=O)c3ccco3)CC2)c2noc3c2c1C(=O)c1ccccc1-3	26*	·	?	99*	157*	135*	193*	164*	132*
Cc1ccnc(N2C(=O)c3cccc4c([N+](=O)[O-])ccc(c34)C2=O)c1	53*	67*	-21	77*	103*	88*	82*	119*	64*
Cn1c(=O)c(NCCc2ccccc2)c2c3c(cccc31)C(=O)c1ccccc1-2	+	+	?	+	+	+	+	+	-457
CCCN(C1CCS(=O)(=O)C1)S(=O)(=O)c1ccc(F)cc1 (centres undefined)	-2	·	0	-3	0	7	·	·	·
SMILES	E coli Lon inh	EBV gp42 inh	MEX-5 binding	GLD-1 RNA inh	MCL1-BIM inh	Bcl-xL primary	BCLXL inh confirm	MCL1 BIM confirm	eLon confirm	others
Cc1nc2nc(-c3ccc(Cl)cc3)cn2nc1C	-18	-11	-19	-4	-13	0	·	·	·
c1ccc(-c2csc(Nc3ccc4c(c3)OCO4)n2)cc1	4	·	·	·	·	·	·	·	·
CC(=O)c1c(Cl)nc2cccc3c2c1-c1ccccc1C3=O	24*	·	-8	27	59*	54*	40*	37	28*
N#Cc1cccc(NC(=O)CSc2sc3c(O)cc(=O)[nH]c3c2C#N)c1	3	·	-1	0	-4	1	·	·	·
CC(=O)Nc1ccc(Nc2c3c4c(cccc4n(C)c2=O)C(=O)c2ccccc2-3)cc1	148*	141*	-2	169*	+	+	181*	+	178*
O=c1[nH]c(-[n+]2ccccc2)c(/C=N/NC([S-])=Nc2ccccc2)s1	94*	2	-82*	143*	183*	164*	110*	127*	2
CC(C)CC(=O)c1c(O)c(C=O)c(O)c2c1O[C@@]1(C)[C@@H](C2)C[C@H]2C[C@@H]1C2(C)C	4	·	·	6	·	·	·	·	·
Cc1cc(O)ccc1N/C=C1\CCCC1=O	7	-7	-1	22	-4	3	·	·	·

Screening results deposited in PubChem by several laboratories.
